The values below come from article PMC5540273 (PLoS ONE, 2017).

Among the test systems are PAK3; PAK4; PAK6; PAK7; PDGFRA; PDGFRB; PDPK1.
Details in all cases: concentration: 1 μM, replicates: in singlicate; n = 1
The next test deals with T1, PCTK1.
T1 construct: gene CDK16

The subject of a further test is T2, PCTK2.
T2 construct: gene CDK17

In another test the test system is T3, PCTK3.
T3 construct: gene CDK18
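Note: KINOMEscan kinase panel screen.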

For the compound `CC(C)c1ccc(O)cc1Nc1ccnc2ccc(C(F)(F)F)cc12` [GW482059], the “%Inh” value with PAK3 amounted to 0%; in the test with PAK4, 0%; in the test on PAK6 it was 0%; with PAK7, 0%; with PCTK1, 2%; in the test on PCTK2, 0%. Further, the “%Inh” value is listed as 0% in the test on PCTK3, 3% in the test on PDGFRA, 10% in the test on PDGFRB and 18% with PDPK1.
Consider `COC(=O)c1cccc(NC(=O)NC2CCN(c3ccnc(Nc4ccc(OC)cc4)n3)C2)c1` (centres unmarked) [GSK1379746], for which the “%Inh” value in the test on PAK3, in the test with PAK4, with PAK6, with PAK7, in the test on PCTK1 and in the test with PCTK2 was 0% each time. Also, the “%Inh” value came out at 0% with PCTK3, 0% in the test with PDGFRA, 35% with PDGFRB and 0% in the test on PDPK1.
`Cn1cncc1C(=O)NC1CCN(c2ccnc(Nc3ccc(F)cc3)n2)C1` (centres unmarked) [GSK1379717]: the “%Inh” value is given as 0% with PAK3; 0% in the test with PAK4; 0% in the test on PAK6; 0% in the test with PAK7; 4% in the test with PCTK1; 0% in the test on PCTK2. For the same compound, the “%Inh” value in the test with PCTK3 is listed as 16%; in the test on PDGFRA, 2%; with PDGFRB, 14%; with PDPK1, 0%.
Regarding `CS(=O)(=O)CCNCc1nc(-c2ccc3ncnc(Nc4ccc(OCc5ccccc5)c(Cl)c4)c3c2)cs1.Cl` [GW582764], the “%Inh” value amounted to 24% in the test with PAK3; 0% with PAK4; 0% in the test with PAK6; 0% in the test with PAK7; 6% in the test on PCTK1; 0% in the test with PCTK2. Besides, the “%Inh” value in the test on PCTK3 is 17%; with PDGFRA, 0%; in the test with PDGFRB it was 8%; with PDPK1 it was 0%.
On to `CC(=O)c1c(C)c2cnc(Nc3ccn(C)n3)nc2n(C2CCCC2)c1=O`, for which the “%Inh” value in the test on PAK3, in the test with PAK4, in the test on PAK6, in the test on PAK7, with PCTK1 and in the test on PCTK2 was 0% throughout. Further, the “%Inh” value in the test with PCTK3 turned out to be 100%; in the test on PDGFRA it was 0%; with PDGFRB, 0%; with PDPK1 it was 0%.
For the compound `FC(F)(F)c1ccccc1-c1cc(-c2c[nH]nc2-c2ccccn2)ccn1` [GW679396], the “%Inh” value in the test with PAK3 turned out to be 8%; in the test with PAK4, 0%; with PAK6, 3%; with PAK7, 0%; with PCTK1 it was 0%; with PCTK2 it was 10%. The “%Inh” value in the test with PCTK3 was 7%; with PDGFRA, 0%; in the test with PDGFRB, 19%; in the test with PDPK1, 18%.
Consider `CNc1nc(-c2ccc3c(N)n[nH]c3c2)cc(N2C[C@@H](C(=O)NC3CCCCC3)OC[C@H]2C)n1` [GSK2375584], for which the “%Inh” value is reported as 0% with PAK3; 0% in the test on PAK4; 0% in the test on PAK6; 24% with PAK7; 0% in the test with PCTK1; 10% with PCTK2. Also, the “%Inh” value in the test with PCTK3 turned out to be 21%; in the test on PDGFRA it was 0%; in the test with PDGFRB it was 35%; with PDPK1 it was 79%.
As to `CSc1ccc(-c2nc3n(c2-c2ccncc2)CCC3)cc1` [SKF-105561], the “%Inh” value with PAK3 came to 0%; in the test with PAK4 it was 0%; in the test on PAK6, 0%; in the test on PAK7 it was 0%; in the test with PCTK1, 3%; in the test with PCTK2, 5%. In addition, the “%Inh” value with PCTK3 worked out at 0%; in the test with PDGFRA it was 28%; with PDGFRB, 0%; in the test with PDPK1, 0%.
With `Cc1ccc(NC(=O)Nc2ccc(Cl)cc2)cc1-c1ccc(C(=O)Nc2ccncc2)cc1` [GSK1398472], the “%Inh” value in the test with PAK3 came to 21%; with PAK4 it was 0%; in the test with PAK6, 0%; in the test with PAK7 it was 0%; in the test with PCTK1, 5%; in the test on PCTK2, 0%. Moreover, the “%Inh” value with PCTK3 turned out to be 0%; with PDGFRA it was 10%; with PDGFRB it was 99.7%; in the test on PDPK1, 0%.
For the compound `CNc1nc(-c2ccc3c(N)n[nH]c3c2)cc(N2C[C@@H](C(=O)Nc3ccccc3)CC[C@H]2C)n1` [GSK2298859], the “%Inh” value in the test with PAK3 was determined as 0%; with PAK4, 0%; in the test with PAK6, 2%; with PAK7 it was 20%; with PCTK1 it was 2%; in the test on PCTK2 it was 0%. In addition, the “%Inh” value was found to be 9% in the test on PCTK3, 0% in the test on PDGFRA, 10% in the test with PDGFRB and 83% with PDPK1.
Take `Cn1cncc1-c1cc2c(Nc3ccc(OCc4ccccc4)cc3)ncnc2cn1` [GW281179]: the “%Inh” value in the test on PAK3 came out at 0%; with PAK4, 0%; in the test with PAK6, 0%; in the test on PAK7, 0%; in the test with PCTK1 it was 11%; in the test on PCTK2, 0%. Besides, the “%Inh” value was 21% with PCTK3, 0% in the test with PDGFRA, 16% in the test with PDGFRB and 0% in the test with PDPK1.
For `COc1ccc(Nc2nccc(N3CCC(NC(=O)c4cc5ccccc5s4)C3)n2)cc1` (centres unmarked) [GSK1379738], the “%Inh” value in the test with PAK3 is recorded as 0%; with PAK4 it was 0%; in the test with PAK6, 2%; in the test on PAK7, 0%; with PCTK1, 15%; in the test on PCTK2, 0%. Moreover, the “%Inh” value came out at 0% with PCTK3, 0% with PDGFRA, 26% in the test on PDGFRB and 0% in the test on PDPK1.
In the case of `Nc1nccc(-c2c(-c3ccc(F)cc3)ncn2C2CCN(Cc3ccccc3)CC2)n1` [SB-219980], the “%Inh” value with PAK3 was 5%; in the test on PAK4, 0%; in the test with PAK6, 0%; in the test on PAK7, 0%; with PCTK1, 3%; with PCTK2, 0%. For the same compound, the “%Inh” value in the test on PCTK3 is 0%; in the test on PDGFRA it was 22%; in the test with PDGFRB it was 20%; in the test with PDPK1 it was 0%.
For `COc1cccc(CNC(=O)NC2CCN(c3ccnc(Nc4ccc(F)cc4)n3)C2)c1` (centres unmarked) [GSK1379723], the “%Inh” value in the test with PAK3 is 38%; with PAK4, 0%; in the test on PAK6, 0%; with PAK7, 0%; in the test with PCTK1, 10%; in the test with PCTK2, 0%. The “%Inh” value is 14% in the test with PCTK3, 7% in the test on PDGFRA, 15% in the test with PDGFRB and 0% in the test on PDPK1.
For the compound `Cc1cccc2c(-c3ccncn3)c(-c3ccc(F)cc3)nn12` [GW515532], the “%Inh” value is on record as 29% with PAK3; 0% in the test on PAK4; 0% in the test with PAK6; 3% in the test on PAK7; 0% in the test on PCTK1; 0% in the test with PCTK2. Further, the “%Inh” value in the test with PCTK3 is listed as 0%; in the test with PDGFRA it was 0%; in the test with PDGFRB, 10%; with PDPK1 it was 17%.
As to `CNC(=O)c1ccc(C)c(-n2c(C)cc(OCc3ccc(F)cc3F)c(Br)c2=O)c1`, the “%Inh” value in the test with PAK3, with PAK4, in the test with PAK6, with PAK7, in the test with PCTK1 and with PCTK2 was 0% throughout. In addition, the “%Inh” value in the test on PCTK3, in the test with PDGFRA, in the test on PDGFRB and with PDPK1 was 0% each time.
In the case of `Cc1c(Cn2c3ccccc3n3c(=O)cc(N4CCOCC4)nc23)cccc1C(F)(F)F` [GSK2306394], the “%Inh” value turned out to be 23% in the test with PAK3; 0% in the test on PAK4; 0% in the test on PAK6; 0% with PAK7; 0% in the test on PCTK1; 0% in the test with PCTK2. Besides, the “%Inh” value in the test with PCTK3 is given as 5%; in the test with PDGFRA, 11%; with PDGFRB, 25%; with PDPK1, 0%.
